Source: PubChem BioAssay (several laboratories)
Sampled rows, rich in hits. Any-hit rate of the full collection: about 0.9%.
Y pestis TopoI: Yersinia pestis topoisomerase I inhibitors, primary screen, biochemical, cleavage product accumulation, plate reader, single point | DNA topoisomerase I (Yersinia pestis CO92) | Y. pestis Topo-I cleavage product accumulation | activity, % at 10 µM | 360,000 compounds, 0.064% hits | AID 504884, 2011; in the data active means activity above about 50%, passing the limit was not always enough
3CLpro inhibitor: SARS-CoV 3CLpro protease inhibitors, primary screen, biochemical, quenched FRET; Replicase polyprotein 1ab (Severe acute respiratory syndrome coronavirus), P0C6X7; recombinant SARS-CoV 3CLpro, quenched FRET peptide cleavage; inhibition, % at 6 µM; 290,000 compounds, 0.14% hits; AID 1706, 2009; in the data active means inhibition above about 12%
SSB-PriA inh: inhibitors of Klebsiella pneumoniae PriA binding to SSB C-terminal tail, primary screen, biochemical, AlphaScreen; PriA–SSB C-terminal tail interaction (Klebsiella pneumoniae); AlphaScreen SSBct-PriA binding, biotinylated peptide; inhibition, % at 33 µM; 430,000 compounds, 0.6% hits; AID 1272365, 2023; in the data active means inhibition mostly above about 37%, no sharp cut-off; inactive means mostly below about 20%;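 further: plate controls were negative control peptide for no effect and reference peptide for full effect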
MazEF act: activators of E. coli MazEF toxin-antitoxin RNase, primary screen, biochemical, fluorescence, uHTS; Endoribonuclease toxin MazF (Escherichia coli (strain K12)), P0AE70; FAM/BHQ RNA-DNA oligo cleavage fluorescence, 5 h; activation, % at 20 µM; 350,000 compounds, 0.32% hits; AID 504720, 2011; in the data active means activation above about 50%
Target sequence (P0AE70 whole entry, looked up): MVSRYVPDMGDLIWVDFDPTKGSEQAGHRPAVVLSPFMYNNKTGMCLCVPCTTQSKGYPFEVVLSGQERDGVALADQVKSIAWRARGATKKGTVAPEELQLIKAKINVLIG
Starred values were filed as active, the others as inactive; i = inactive; nt = no result shown; + = active, no number; ! = a repeat was not active.

SMILES	Y pestis TopoI	3CLpro inhibitor	SSB-PriA inh	MazEF act
Cc1cnc2n(c1=O)C(CC(=O)NCc1cccs1)CS2 (configuration not stated)	nt	nt	-7	nt
O=C1c2[nH]nc(-c3ccccc3O)c2C(c2ccccc2)N1Cc1ccco1 (configuration not stated)	1	3	14	4
CN1CCc2cc(C(CNC(=O)c3cc(Cl)ccc3Cl)N3CCCC3)ccc21 (configuration not stated)	nt	nt	11	nt
Cc1ccc(C(=O)Cn2nnc3ccccc32)cc1	2	6	-6	2
CN(C)CCCN(C(=O)c1ccc(S(=O)(=O)N2CCc3ccccc32)cc1)c1nc2c(Cl)cccc2s1	12	2	46*	-94
CCN1CCN(c2oc(COc3ccc(-c4ccccc4)cc3)nc2C#N)CC1	19	0	41*	-5
Brc1ccc2ccc3cccnc3c2n1	nt	nt	33	nt
CCc1nnc2ccc(N3CCN(S(=O)(=O)c4cc(C)cc(C)c4)CC3)nn12	nt	nt	3	nt
O=[N+]([O-])c1ccc(O)c(CSc2nnnn2-c2ccccc2)c1	-4	3	99*	-25
Cc1cc(=O)n2c(n1)SCC2CC(=O)NCCn1ncc2c(=O)n(Cc3ccccc3F)cnc21 (configuration not stated)	nt	nt	9	nt
CCn1ccnc1N1CCN(CC(=O)Nc2ccccc2C)CC1	nt	nt	-3	nt
COc1ccc(C=NNc2ccc(S(=O)(=O)Nc3ccccc3C(=O)O)cc2[N+](=O)[O-])c(OC)c1	7	nt	46*	-14
CN1C2CCC1/C(=C\c1ccc(F)cc1)C(=O)/C2=C/c1ccc(F)cc1	0	4	-3	12
COc1ccccc1CNc1ncnc2c1cnn2-c1ccccc1	3	nt	46*	-16
COc1ccc2c(c1)c1nc3ccccc3nc1n2Cc1ccc(OC(C)C)c(OC)c1	10	6	-52	-82
S=C(NNc1ccnc2cc(Cl)ccc12)Nc1ccccc1Cl	-7	7	40*	4
Cc1ccc2nc(N(CCCn3ccnc3)C(=O)C3COc4ccccc4O3)sc2c1 (configuration not stated)	nt	nt	35*	nt
COc1ccc(NC(=S)c2ccncc2)cc1	-9	1	82*!	-1
CCOc1ccc(N=c2cc(-c3ccc(OC)cc3)oc3ccccc23)cc1	1	5	39*	0
COC(=O)N/N=C\c1ccc(-c2cc(Cl)c(Cl)cc2Cl)o1	-4	5	nt	55*
Clc1c2ccccc2cc2cccnc12	nt	nt	-35	nt
O=[N+]([O-])c1ccc(C=Nc2cccc3ccccc23)s1	-2	2	53*	4
CN(C)c1ccc(N=Nc2ccccc2C(=O)OCC(=O)N2CCCC2)cc1	4	3	53*	1
Cc1ccccc1C(=O)NC1CCN(Cc2ccccc2)CC1	0	2	5	-3
Cc1ccccc1-n1c(O)c(C=NNC(=O)c2ccccc2O)c(=O)[nH]c1=S	nt	nt	29	nt
SMILES	Y pestis TopoI	3CLpro inhibitor	SSB-PriA inh	MazEF act
Cc1ccc(NC(=O)c2ccc(Oc3ccc(C(=O)Nc4ccc(C)cc4C(=O)c4ccccc4)cc3)cc2)c(C(=O)c2ccccc2)c1	nt	nt	-5	nt
Cc1ccc(S(=O)(=O)NCCn2nc(-c3ccco3)ccc2=O)s1	nt	nt	-2	nt
COc1ccc(N=c2cc(-c3ccc(OC)cc3)oc3ccccc23)cc1	33	-1	53*	-5
N#C/C(=C/c1ccc(-c2ccc(S(N)(=O)=O)cc2)o1)C(=O)Nc1ccccc1	7	6	-11	101*
O=S(=O)(Nc1cccc(Cl)c1)c1ccc2nncn2c1	nt	nt	-3	nt
O=S(=O)(c1ccc(Cl)cc1)N1CCN(Cc2ccc(O)c3ncccc23)CC1	-3	0	15	-7
Cc1noc(NS(=O)(=O)c2ccc(NC(=O)COc3cccc4c3OC(C)(C)C4)cc2)c1C	nt	nt	-1	nt
CC(C)(C)OC(=O)NCc1ccc(NC(=O)c2nc[nH]c2C(=O)NCCNC(=O)c2[nH]cnc2C(=O)Nc2ccc(CNC(=O)OC(C)(C)C)cc2)cc1	79*	nt	-4	-128
CCC(CO)Oc1cc(NCc2cc(C)cc(C)c2)c2ncn(C(C)C)c2c1 (configuration not stated)	-7	nt	55*	-1
COc1cccc(S(=O)(=O)N2CCc3nc(NC(=O)c4ccsc4)sc3C2)c1	nt	nt	2	nt
CCCN1CCCc2cc(CCNS(=O)(=O)c3cc(C)c(OC)c(C)c3)ccc21	nt	nt	63	nt
O=C(Nc1nnc(Cc2cccs2)o1)c1ccccc1	nt	nt	28	nt
O=C(NCCn1ccnc1-c1ncccn1)c1ccc(S(=O)(=O)N2CCOCC2)cc1	nt	nt	92*	nt
Oc1ccc(CN2CCN(Cc3ccccc3)CC2)c2cccnc12	-2	2	103*	-1
O=C1/C(=C/c2cccc(Br)c2)SC(=S)N1CCC(=O)N(CCO)c1ccccc1	-3	-2	5	-7
O=C(NN1C(=O)/C(=C/c2ccc(Br)cc2)SC1=S)c1cccc(Cl)c1	nt	nt	-20	nt
COc1ccc(C(=O)Nc2nnc(Cc3ccc(C)cc3C)o2)cc1	nt	nt	-4	nt
Cn1cnc(S(=O)(=O)N2CCC(S(=O)(=O)Cc3ccco3)CC2)c1	nt	nt	68*	nt
Cc1nc2ccccc2n1CC(O)Cn1c2ccccc2c2ccccc21 (configuration not stated)	16	-3	-1	-4
COCCNC(=O)Cn1cc(/C=C2\C(=O)NC(=O)N(c3ccccc3F)C2=O)c2ccccc21	11	3	-3	+
Oc1[nH]c(N=C2N=c3ccccc3=N2)c2ccccc12	-10	0	12	56*
O=[N+]([O-])c1ccc(NN=Cc2ccc[nH]2)cc1	nt	nt	55*	nt
O=C(c1ccccc1)c1ccc(OCC(O)CNc2ccc(F)cc2)cc1 (configuration not stated)	nt	nt	57*	nt
O=C(NCCn1ncc2c(N3CCCC3)ncnc21)C1(c2cccs2)CCCC1	nt	nt	-3	nt
COc1cc(C(C)=O)ccc1OC(=O)c1cc2cccc(OC)c2oc1=O	6	8	1	27
SMILES	Y pestis TopoI	3CLpro inhibitor	SSB-PriA inh	MazEF act
COC(=O)CSc1nc(SCc2ccc(C)cc2)nc2c1CCCC2	58*	-5	-65	2
O=C1CC(c2ccccc2F)C(=O)N1 (configuration not stated)	nt	nt	42*	nt
O=[N+]([O-])c1ccc(C2CCCC/C2=N/OCc2ccccc2F)c([N+](=O)[O-])c1 (configuration not stated)	16	7	nt	4
CN(C)c1ccc(N/C=C/C(=O)c2ccc(F)cc2)cc1	-1	2	17	105*
O=C(COc1ccccc1F)N1CC(Oc2nccs2)C1	nt	nt	3	nt
O=[N+]([O-])c1ccccc1S(=O)(=O)NCC(c1cccc2ccccc12)N1CCOCC1 (configuration not stated)	nt	nt	37*	nt
Cc1c(C(=O)N(Cc2ccc(N(C)C)cc2)CC2CCCO2)oc2ccccc12 (configuration not stated)	37	-3	57*	-5
CCc1ccc(NC(=O)C2CC(=O)NC(=N)S2)cc1 (configuration not stated)	nt	nt	-2	nt
COc1ccc(C(=O)NCCc2ccc3c(c2)CCCN3C)cc1	nt	nt	33	nt
CCc1ccc(NSc2ccccc2[N+](=O)[O-])cc1	4	1	65*	-4
